CYP2C9 act: increases human cytochrome P450 2C9 activity; recombinant CYP2C9, luciferin-H conversion, luminescence; active compounds read high; factor 1 = untreated enzyme, 0 = blocked; activation factor at 5 µM; actives 1.4% (n = 96,000);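 active means activation factor of 2 or more for CYP2C9 at a 5 µM dose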;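 further: 0 = sulfaphenazole-blocked wells and 1 = vehicle-only wells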
CYP2C19 inhib: human CYP2C19 inhibition. actives 21% (n = 96,000). CYP2C19 Supersomes, luciferin-H EGE luminescence, 30 min. inhibition, % at 5 µM;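 active means CYP2C19 inhibition above a set limit at 5 µM in the primary screen, cut at about 50% in these data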;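 further: plate controls were negative control wells for no effect and 2.5 mM tranylcypromine positive control for full effect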
PLK1 PBD inh: Plk1 (human) PBD binding inhibition; P53350; Plk1 PBD phosphopeptide binding, fluorescence polarization; inhibition, %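 (tested at about 20 µM)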; actives 0.13% (n = 97,000); AID 693; in the data active means inhibition above about 34%, passing the limit was not always enough
Target sequence (P53350 whole entry, looked up): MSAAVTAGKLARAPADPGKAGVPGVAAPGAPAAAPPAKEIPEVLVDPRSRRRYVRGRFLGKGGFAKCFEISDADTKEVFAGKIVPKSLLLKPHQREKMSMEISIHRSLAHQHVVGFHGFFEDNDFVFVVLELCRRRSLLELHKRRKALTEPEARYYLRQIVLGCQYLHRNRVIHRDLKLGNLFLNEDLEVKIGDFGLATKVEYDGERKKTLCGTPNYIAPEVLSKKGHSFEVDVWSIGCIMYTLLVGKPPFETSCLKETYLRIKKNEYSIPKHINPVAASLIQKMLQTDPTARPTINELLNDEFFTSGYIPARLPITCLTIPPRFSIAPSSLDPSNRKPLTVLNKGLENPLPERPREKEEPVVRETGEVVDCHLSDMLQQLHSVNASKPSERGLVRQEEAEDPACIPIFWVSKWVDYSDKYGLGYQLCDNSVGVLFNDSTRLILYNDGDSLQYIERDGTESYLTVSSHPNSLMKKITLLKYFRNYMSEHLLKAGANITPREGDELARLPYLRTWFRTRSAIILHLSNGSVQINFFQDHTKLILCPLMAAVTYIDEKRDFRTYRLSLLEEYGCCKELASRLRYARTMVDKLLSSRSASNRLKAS
CYP2C9 inhib: inhibitors of human CYP2C9; CYP2C9 Supersomes, luciferin-H conversion, luminescence; actives 20% (n = 96,000); inhibition, % at 5 µM; P11712; AID 777;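 active means blocking of liver enzyme CYP2C9 beyond about 50% at 5 µM, limit read from the data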
PLK1 kinase inh: PLK1 (human) kinase inhibition; inhibition, % at 10 µM; recombinant PLK1 kinase, TR-FRET peptide phosphorylation; actives 0.53% (n = 97,000); P53350; AID 619;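 active means inhibition of 50% or more in the single-concentration screen; inactive means inhibition below 50%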;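 further: 0% = DMSO max control and 100% = H-89 dihydrochloride min control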
CYP2C19 act: increases human CYP2C19 enzyme activity; P33261; recombinant CYP2C19, luciferin-H EGE luminescence; active compounds read high; 0 = fully inhibited enzyme, 1 = untreated enzyme; activation factor at 5 µM; 96,000 tested, under 10 active; AID 1025;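 active means activation factor of at least 2 at 5 µM in the primary screen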;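 further: 0 = wells with 2.5 mM tranylcypromine and 1 = vehicle-only wells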
Starred values were filed as active, the others as inactive; . = no result given. The list is not random: actives were taken first. Their share in the collection is about 28%.

SMILES	CYP2C9 act	CYP2C19 inhib	PLK1 PBD inh	CYP2C9 inhib	PLK1 kinase inh	CYP2C19 act
Cc1ccccc1NS(=O)(=O)c1cc(C(=O)N2CCc3ccccc3C2)ccc1C	0.3	54*	-8	67*	-4	0.5
CC1(C)C2CCC1(CS(=O)(=O)N1CCCc3ccccc31)C(=O)C2 (centres undefined)	3.2*	42	-12	-222	-14	0.6
Cc1nc(S(=O)(=O)N(C)c2ccccc2)c(C#N)c(C)c1Cl	1.1	14	-4	-8	4	0.9
CC(=O)C1=C(C)NC(=O)NC1c1cccs1 (centres undefined)	1.1	8	3	-6	-7	0.9
COC(=O)CSc1nnc(CNS(=O)(=O)c2ccc(Cl)cc2)n1C	0.9	-13	-22	13	-6	1.1
Cc1cc(C)cc(OCC(=O)Nc2nonc2NC(=O)COc2cc(C)cc(C)c2)c1	0.4	42	-2	64*	3	0.6
CCOC(=O)CN(C(=O)CNC(=O)c1cccs1)C(C(=O)NC1CCCC1)c1cccnc1 (centres undefined)	0.9	17	12	12	-4	0.8
COc1ccc2c(c1)c1c(n2C(C)=O)C(OC(C)=O)=NCC1	1	-2	-16	-4	-12	1
O=C(Cc1coc(-c2ccc(F)cc2)n1)NC1CCCCC1	0.4	51*	.	60*	.	0.5
O=C1NC(Cc2c[nH]c3ccccc23)C(=O)N1CCOc1ccc(F)cc1 (centres undefined)	0.3	74*	-11	71*	-18	0.3
Brc1ccc2c(c1)CNc1c(ncnc1N1CCOCC1)O2	0.4	98*	.	58*	.	0
Cc1cccc(-c2noc(CCC(=O)Nc3ccccc3)n2)c1	0.3	92*	0	75*	-9	0.1
COc1ccc2oc(C(=O)CCC(=O)O)c(N)c2c1	1.2	-22	12	-17	63*	1.2
CCn1c(=O)c(C(=O)NCc2ccccn2)c(O)c2ccccc21	1.5	22	17	-55	-17	0.8
COc1ccccc1-n1c(C)nc2cc(C(=O)O)ccc21	1	5	8	-4	-5	1
COc1ccc(C2C3=C(CC(c4ccco4)CC3=O)Nc3ccccc3N2C(C)=O)cc1 (centres undefined)	0.2	48	-14	81*	-12	0.5
CCn1c(=O)n(CC(=O)Nc2cc(OC)ccc2OC)c(=O)c2ccccc21	0.7	22	-15	28	-6	0.8
CC(=O)Nc1nc2ccccc2n1Cc1ccccc1C	0.9	82*	-26	13	-10	0.2
Cc1noc(C)c1COc1ccc(C(=O)OCC(=O)NC2CCCCC2C)cc1 (centres undefined)	0.4	27	-13	59*	-13	0.7
CCN(Cc1ccccc1)C(=O)CCCOc1ccccc1	0.9	73*	12	15	0	0.3
Clc1cccc(-c2nnc(SC/C=C/c3ccccc3)n2Cc2ccco2)c1	0.3	65*	-1	67*	-6	0.4
CCOC(=O)C(O)(C1C(=O)CC(C)(C)CC1=O)C(F)(F)F (centres undefined)	0.1	0	-8	93*	-8	1
CSc1nc(C)cc(NC(N)=O)n1	1.1	7	4	-11	-15	0.9
Cn1c(=O)[nH]c(=O)c2c1nc(Sc1ncccn1)n2CCCc1ccccc1	0.7	18	0	29	0	0.8
COc1ccc(C(=O)NN2C(=O)C3CCC(C)(C2=O)C3(C)C)cc1 (centres undefined)	0.9	4	-10	7	-14	1
SMILES	CYP2C9 act	CYP2C19 inhib	PLK1 PBD inh	CYP2C9 inhib	PLK1 kinase inh	CYP2C19 act
CC(=O)OCc1c(C(F)(F)F)nn(C)c1Oc1cccc(C(F)(F)F)c1	0.6	74*	-16	37	-8	0.3
CCOC(=O)Cn1c(=O)c2c(nc(N3CCCCC3)n2C)n(C)c1=O	0.5	12	20	55*	-13	0.9
CCc1ccc(CCC(=O)Nc2nnc(CC)s2)o1	1	15	.	4	.	0.8
Cc1ccccc1Oc1ccc(Oc2ccccc2C)nn1	1.6	26	.	-61	.	0.7
NC(N)=Nc1nc(CCN2C(=O)c3ccccc3C2=O)cs1	0.9	55*	14	6	-13	0.4
COc1ccc(C(=O)/C=C/c2cccs2)c(OC(=O)c2cccc([N+](=O)[O-])c2)c1	0.5	6	10	50*	-6	0.9
CCOC(=O)C1=C(CSc2nc(-c3ccccc3)ccc2C#N)OC(N)=C(C#N)C1c1cccnc1 (centres undefined)	0.1	92*	-31	94*	-10	0.1

Screens (PubChem)
